# PAX8 reporter = inhibitors of PAX8 transcriptional activity in RMG-I cells | inhibition, % at 12.6 µM | 1.2% of 360,000 active | RMG-I TPO-luciferase reporter, SteadyGlo, 24 h | AID 652154;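 active = mean replicate inhibition at least 60% with every replicate also reaching 60%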;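 also: luciferase light reporting Pax8 driven TPO promoter activity; plate controls were median of neutral control wells for no effect and mitoxantrone controls for full effect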
# EWS-Fli inh = EWS/Fli transcriptional activity inhibition. A673 NR0B1-luciferase reporter, viability-normalised. inhibition, % at 12.6 µM. 0.67% of 350,000 active;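 active = mean inhibition of at least 50% after viability correction, with every replicate also passing that limit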;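 also: firefly luciferase signal divided by Alamar Blue viability fluorescence both relative to DMSO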
# GSIS activator = primary screen for activators of insulin secretion dependent on glucose, INS-1E cells, GLuc reporter luminescence. INS-1E GLuc reporter insulin secretion, 2-3 h. activation, % at 16.6 µM. 0.61% of 370,000 active;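 active = lowest replicate activation of at least 40%, so every replicate reaches that level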;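 also: 0% = median of neutral control wells and 100% = median of IBMX positive control wells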
# Env fusion inh = HIV envelope-mediated fusion inhibition; AID 651610; inhibition, % at 12.3 µM; HeLa-JRFL Env/CEM21 cell fusion, luciferase; 1.1% of 360,000 active;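 active = mean replicate inhibition score of at least 50 and every replicate individually at or above 50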;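 also: 0% = plate neutral controls and 100% = maraviroc near 300 nM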
# miR122 inh = inhibitors of miR-122 in Huh7 cells; Huh7 miR-122 Renilla luciferase sensor, 48 h; neutral wells = 0, positive control = 100; activation (reporter increase), % at 12.5 µM; 0.3% of 340,000 active; AID 602342;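 active = mean replicate activation score at least 90 and every replicate individually at or above 90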;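 also: higher luciferase means less miR-122 activity so hits act as miR-122 inhibitors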
# C2C12 statin = suppressors of simvastatin-induced myotoxicity in C2C12 myotubes | ATP luminescence, 48 h; scaled: DMSO 0, geranylgeraniol control 100 | 0.78% of 330,000 active | rescue of ATP level, % at 7.49 µM;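 active = mean ATP rescue above about 67%, or every replicate alone reaching that limit, limit read from the data, passing the limit was not always enough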;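 also: myotubes were challenged with 10 µM simvastatin during compound exposure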
# An asterisk follows results filed as active; u = inconclusive; x = not tested or not shown; [ ] = remark or other dose. Rows were chosen to be rich in hits. Some 3.1% of all compounds tested hit in one or more screens of this group.
SMILES,PAX8 reporter,EWS-Fli inh,GSIS activator,Env fusion inh,miR122 inh,C2C12 statin
C[C@H]1CN([C@@H](C)CO)C(=O)c2cc(NC(=O)Cn3cnnn3)ccc2O[C@@H]1CN(C)Cc1ccc(C(=O)Nc2ccccc2N)cc1,x,-4,7,x,-14[16.7 µM],39
CCN(CC)S(=O)(=O)c1cccc(C(=O)Nc2cc(C)cc(C)c2)c1,x,x,x,-26,17,-11
O=C(C[C@@H]1CC[C@@H](NC(=O)C2CCC2)[C@@H](CO)O1)NCCCN1CCOCC1,6,-2,0,4[16.7 µM],x,-4
COc1ccc(-c2c[n+](CC(=O)OC3CC(C)CCC3C(C)C)c3n2CCC3)cc1 (configuration not stated),91*,21,-41,60*,-15,-95
C[C@H]1CCCCO[C@H](CN(C)C(=O)Nc2cccc3ccccc23)[C@@H](C)CN([C@@H](C)CO)C(=O)c2cc(NS(=O)(=O)c3ccc(F)cc3)ccc2O1,87*,24,9,87*[16.7 µM],-2[16.7 µM],x
CCOc1ccc(CCNC(=O)COC(=O)c2nc3nc(C)cc(C)n3n2)cc1OCC,-1,x,45*,5,-2,x
CCNC(=O)C[C@@H]1CC[C@H]2[C@H](COc3ccc(NC(=O)c4cscn4)cc3C(=O)N2C)O1,-5,5,-2,21[16.7 µM],33[16.7 µM],3
O=C(Nc1ncnc2sc3c(c12)CCCCC3)c1ccco1,x,x,x,x,8,128*
Cc1[nH]n(-c2cccc3ccccc23)c(=O)c1/C=N/NC(=O)c1cccc([N+](=O)[O-])c1,-7,-6,-4,59*,1,x
Cc1ccc(N(CC(=O)NCc2cccs2)S(=O)(=O)c2cccs2)cc1,x,x,x,x,182*,20
CCCCC[C@H](O)/C=C/[C@H]1CCC(=O)[C@@H]1CCCCCCC(=O)N1CCCCC1CO (some centres not stated),70*,3,-14,-1,1,-25
CO[C@@H]1CN(C)C(=O)c2cc(NC(=O)c3cc(C)on3)ccc2OC[C@H](C)N(C(C)=O)C[C@@H]1C,x,-5,14,x,6[16.7 µM],-4
C[C@H]1CCCCO[C@H](CN(C)CC2CCCCC2)[C@@H](C)CN([C@@H](C)CO)C(=O)c2cc(NC(=O)Nc3ccccc3)ccc2O1,69*,0,-9,-6[16.7 µM],-17[16.7 µM],x
N#Cc1nc(COc2ccccc2)oc1N1CCOCC1,-22,x,6,-124,0,106*
COc1ccc(C(=O)Nc2ccccc2N2CCOCC2)cc1Br,x,x,4,x,8,117*
Cc1cnc(NC(=O)CSc2nnc3ncccn23)s1,-6,-1,20,2,-6,7
CC(C)(C)n1nc2c(c1NC(=O)Cc1ccc(F)cc1)CS(=O)(=O)C2,-4,-4,12,1,-7,-12
Cc1ccccc1OCc1n(CC(=O)OC2CC(C)CCC2C(C)C)c2ccccc2[n+]1C (configuration not stated),105*,u,77*,71*,x,x
Cc1nc2ccc(S(=O)(=O)NCC(=O)N3CCc4ccccc4C3)cc2s1,x,x,x,x,-5,1
CCS(=O)(=O)Nc1ccc2c(c1)C(=O)N(C)C[C@H](OC)[C@H](C)CN(Cc1ccccn1)[C@H](C)CO2,-11,9,3,-9[16.7 µM],x,-6
O=C(NCc1ccccc1Cl)[C@@H]1[C@@H](CO)[C@@H]2Cn3c(cccc3=O)[C@@H]2N1C(=O)C1CCCC1,x,-2,7,x,10[16.7 µM],-18
Cc1cc(C)c2c(c1)/C(=N/NS(=O)(=O)c1ccc(Br)cc1)CCC2,x,x,x,x,1,18
CN(C)CCOc1ccc2c(c1)C(=O)C(=Cc1ncc([N+](=O)[O-])n1C)C2,99*,52*,x,13,-22,3
COc1ccc(S(=O)(=O)N(C)C[C@@H]2Oc3c(NC(=O)c4ccc(-c5nccs5)cc4)cccc3C(=O)N([C@@H](C)CO)C[C@H]2C)cc1,x,x,2,x,x,x
O=C(NCC[C@@H]1CC[C@@H](NS(=O)(=O)c2ccc(Cl)cc2)[C@H](CO)O1)Nc1ccc(F)cc1,-4,-8,-15,x,x,x
SMILES,PAX8 reporter,EWS-Fli inh,GSIS activator,Env fusion inh,miR122 inh,C2C12 statin
C=CCNC(=O)[C@H]1[C@@H]2C(=O)O[C@@H](c3ccccc3)[C@@H](c3ccccc3)N2[C@@H](c2ccccc2OCCO)[C@]12C(=O)Nc1ccc(C#CC3(O)CCCCCC3)cc12,99*,21,x,-60[16.7 µM],x,x
COc1cc(-c2noc(C)c2/C=C/c2cccc([N+](=O)[O-])c2)cc(OC)c1OC,59,54*,7,-51,13,-79
Cc1cccc(Nc2nc(N)nc(CCl)n2)c1,90*,40,30,-25,x,x
C[C@@H]1CN([C@H](C)CO)C(=O)c2cc(NC(=O)c3ccncc3)ccc2O[C@@H](C)CCCCO[C@H]1CN(C)C(=O)Nc1ccc(F)cc1,10,-3,2,-18[16.7 µM],8[16.7 µM],x
O=C(Nc1ccc(Cl)cc1)NC1(C(=O)NCCCN2CCOCC2)CCCCC1,x,x,x,x,-2,3
CCC(Sc1nc(C)cc(C)n1)C(=O)Nc1nccs1 (configuration not stated),9,x,55*,1,-8,22
Cc1ccc(Cl)cc1-n1c(SCC(=O)NCCC2=CCCCC2)nc2n[nH]c(C)c2c1=N,21,x,-2,14,2,-10
CC(=O)c1c(C)[nH]c(C(=O)Nc2ccc(C)c(C)c2)c1C,x,x,x,-163,25,2

# Source: PubChem BioAssay (Broad Institute)
